Records with an inconclusive call do not appear. Activity calls are given as the source filed them.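 The calls were made as follows, unless noted: active = viability at or below 10% of carrier control in both of two separate runs; inconclusive = viability at or below 10% in only one of the two runs; inactive = the rest.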
What was measured:
[1] = reducers of endogenous Her2 protein level, primary screen, SKBR3 breast tumor cells, AlphaScreen, ATP viability (AID 461;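 active = Her2 level under about 52% in both replicate screens, with viability over 70% of control, limit read from the data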;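 as to Her2 level: lower value means less Her2 protein in the cells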;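 as to viability: percent of carrier control wells set as 100% viability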); details: 18-24 h, measured here: SKBR3 viability, ATP luminescence, at 10 µM
[2] = molecular target: Receptor tyrosine-protein kinase erbB-2 (Homo sapiens) (UniProt P04626); experiment: as above; details: 18-24 h, at 10 µM, stronger effect = lower value
Receptor tyrosine-protein kinase erbB-2 (Homo sapiens), sequence (P04626 whole entry, looked up): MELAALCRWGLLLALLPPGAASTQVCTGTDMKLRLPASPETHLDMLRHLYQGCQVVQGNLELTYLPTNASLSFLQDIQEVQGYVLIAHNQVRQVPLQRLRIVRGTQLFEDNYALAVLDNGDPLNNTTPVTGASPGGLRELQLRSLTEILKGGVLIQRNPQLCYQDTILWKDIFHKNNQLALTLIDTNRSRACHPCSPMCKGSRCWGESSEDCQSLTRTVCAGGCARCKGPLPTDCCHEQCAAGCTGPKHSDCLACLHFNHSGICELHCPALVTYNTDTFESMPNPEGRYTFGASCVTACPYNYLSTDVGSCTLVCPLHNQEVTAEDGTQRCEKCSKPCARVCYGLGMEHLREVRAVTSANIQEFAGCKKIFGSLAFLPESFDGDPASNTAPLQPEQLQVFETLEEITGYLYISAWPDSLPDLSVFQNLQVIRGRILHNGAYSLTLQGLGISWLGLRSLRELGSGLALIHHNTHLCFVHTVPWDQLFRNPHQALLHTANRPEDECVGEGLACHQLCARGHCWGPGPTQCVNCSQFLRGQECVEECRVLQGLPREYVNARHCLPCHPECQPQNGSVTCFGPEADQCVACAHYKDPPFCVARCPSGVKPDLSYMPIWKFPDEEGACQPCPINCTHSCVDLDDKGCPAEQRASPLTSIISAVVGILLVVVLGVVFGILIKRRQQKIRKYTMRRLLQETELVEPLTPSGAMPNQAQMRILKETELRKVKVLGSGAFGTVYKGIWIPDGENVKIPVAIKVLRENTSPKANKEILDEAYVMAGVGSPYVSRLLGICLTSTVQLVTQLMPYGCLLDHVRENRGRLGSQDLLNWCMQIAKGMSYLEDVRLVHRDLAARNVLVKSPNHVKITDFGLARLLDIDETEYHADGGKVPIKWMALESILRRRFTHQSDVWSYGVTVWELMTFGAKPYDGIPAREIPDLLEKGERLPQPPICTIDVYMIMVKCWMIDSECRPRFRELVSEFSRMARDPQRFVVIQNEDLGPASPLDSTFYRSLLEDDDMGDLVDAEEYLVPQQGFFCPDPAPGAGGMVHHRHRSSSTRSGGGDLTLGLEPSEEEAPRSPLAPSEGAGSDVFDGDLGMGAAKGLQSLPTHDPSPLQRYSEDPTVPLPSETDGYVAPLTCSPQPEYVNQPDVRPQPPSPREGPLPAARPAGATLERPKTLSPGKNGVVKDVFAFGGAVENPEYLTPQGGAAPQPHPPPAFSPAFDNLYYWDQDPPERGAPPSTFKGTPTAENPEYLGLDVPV

[3] = SK-BR-3 cell growth inhibitors, pilot screen, 24 h, human (AID 572); details: SK-BR-3 viability, CellTiter-Glo luminescence, at 10 µM, stronger effect = lower value;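 also: compound exposure lasted between 18 and 24 h rather than exactly 24 h; 100% = carrier-treated control wells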
[4] = HUVEC growth inhibition – cell-based, human, primary screen (AID 575;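 active = viability at or below 30% in both replicate assays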;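 also: 100% = median of untreated cell wells with 0.1% DMSO on each plate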); details: HUVEC proliferation, CellTiter-Glo luminescence, 72 h; at 10 µM; stronger effect = lower value
[5] = growth inhibitors of H69AR lung tumor, primary screen, human, duplicate replicates (AID 580;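 active = viability at or under a set limit in both replicates, limit being median viability minus 3 SD, cut at about 48% in these data, passing the limit was not always enough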;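 also: 100% = mean luminescence of untreated wells and 0% = no signal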); details: H69AR lung tumor cells viability, ATP luminescence, 72 h; at 10 µM; stronger effect = lower value
[6] = reversal of MRP1-mediated doxorubicin resistance, pilot screen, H69AR cells, doxorubicin co-treatment (AID 601;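 active = viability loss from added drug above about 55%, and viability with drug at most 40%, in both replicates, limit read from the data, passing the limit was not always enough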); details: CellTiter-Glo, 72 h, at 10 µM; for differential viability (reversal): stronger effect = higher value
[7] = 384-well plate pilot, post-Golgi transport modulator project, inhibition of yeast transport mutant growth (AID 636; in the data active = inhibition above about 31%); details: absorbance 615 nm, about 18 h, stronger effect = higher value
[8] = growth suppression of yeast trafficking mutant, preliminary HTS, modulators of trafficking downstream of Golgi apparatus project, 1536-format plate, OD 615 nm (AID 637; in the data active = inhibition above about 30%); details: yeast transport mutant growth, absorbance 615 nm, 18 h; stronger effect = higher value
[9] = OD615 S. cerevisiae growth inhibition, permissive medium, pilot counter-assay, permissive growth control for S. cerevisiae lifespan shortening project (AID 705;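 active = growth inhibition above 25% in both replicates, a cutoff set 3 SD above the mean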); details: OD615, 24 h, at 10 µM, stronger effect = higher value
[10] = Restrictive medium S. cerevisiae growth inhibition, OD615, pilot screen of yeast lifespan reduction project, restrictive growth control (AID 706;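 active = growth inhibition above a set limit, 3 SD over mean compound inhibition, in both replicates, cut at about 43% in these data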;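 also: modified DeaD lifespan yeast strain shifted to restrictive glucose medium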); details: OD615, 48 h, at 10 µM, stronger effect = higher value
[11] = viability gain of MRP-1-high H69AR cells under doxorubicin, pilot screen, MRP-1 activator project, CellTiter-Glo, duplicate (AID 807;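 active = viability increase at or above a cutoff of the median across tested compounds plus 3 SD, cut at about 8.5% in these data, passing the limit was not always enough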;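 also: compound pretreatment 18-22 h then 72 h combined with doxorubicin; 0% = doxorubicin alone and 100% = vehicle without doxorubicin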); details: H69AR viability with doxorubicin, CellTiter-Glo luminescence; at 10 µM; stronger effect = higher value
[12] = growth suppression of beta-catenin knockout HCT116, pilot screen, human colon tumor cells (AID 823;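 active = cell viability at or below a set limit in both duplicate runs, the limit being the all-compound median minus 4 SD, cut at about 23% in these data, passing the limit was not always enough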;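 also: 0% = wells killed by 20 µM Hyamine and 100% = untreated DMSO cell wells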); details: CellTiter-Glo, 60 h, at 10 µM, stronger effect = lower value
[13] = growth suppression of PTEN-deleted HCT116, pilot screen, cell-based, HCT116 clonal line, CellTiter-Glo (AID 824;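 active = viability at or below 27.92% in each of two runs, the all-compound median minus 4 SD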;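 also: 0% = 20 µM Hyamine control and 100% = vehicle cell control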); details: 60 h, at 10 µM, stronger effect = lower value
[14] = inhibitors of the yeast RAM network, pilot screen, dse1pr::URA3 reporter, 5-FOA selection (AID 869;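 active = inhibition over a set limit, the all-compound mean plus 3 SD, in both replicate runs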;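 also: 0% = DMSO wells with no growth and 100% = 10 µM 1-NA-PP1 with full growth; RAM network block rescues cells from 5-FOA so hits raise OD615 growth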); details: S. cerevisiae dse1pr::URA3 5-FOA growth, OD615, 2 d; at 10 µM; stronger effect = higher value; strain carries analog-sensitive mutant Cbk1 kinase
[15] = RAM signaling pathway blockade in yeast – S. cerevisiae, Pdr1DBD-CYC8 efflux-inhibited sensitized strain, primary screen (AID 1298;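 active = RAM network inhibition above 8.4% in each of two replicates, 3 SD over the compound average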;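 also: 0% = DMSO untreated cells without growth and 100% = 10 µM 1-NA-PP1 full growth; higher means more yeast growth rescued from 5-FOA killing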); details: S. cerevisiae cbk1-as DSE1-URA3 strain, 5-FOA growth OD615, 2 d; at 50 µM; stronger effect = higher value
[16] = H69AR cells + 2 uM doxorubicin, measured here: viability with 2 uM doxorubicin, stronger effect = lower value
[17] = H69AR cells, compound alone cytotoxicity

SMILES | viability [1] [%] | Her2 level [2] | viability [3] | viability [4] | viability [5] | differential viability (reversal) ([6]; H69AR cells + 2 uM doxorubicin) | viability [6, 16] [%] | viability [6, 17] [%] | inhibition [7] | inhibition [8] | growth inhibition [9] | growth inhibition [10] | viability increase [11] | viability [12] | viability [13] | inhibition [14] | RAM network inhibition [15]
CCOc1cc(C2CC(=O)N3CN(C4CCCCC4)CSC3=C2C#N)ccc1O (stereo not given) | 85 | 108% (inactive) | 85% (inactive) | 113% (inactive) | 87.3% (inactive) | -13.7% (inactive) | 101 | 87.3 | 1.92% (inactive) | 2% (inactive) | 41.6% (active) | 76% (active) | -4.1% (inactive) | 105% (inactive) | 95.1% (inactive) | 0.17% (inactive) | 2.85% (inactive)
Cc1ccc2[nH]c(=O)c3cc(C(=O)NCCN4CCN(C)CC4)sc3c2c1 | 96 | 91.5% (inactive) | 96% (inactive) | 97.1% (inactive) | 87.3% (inactive) | 9.29% (inactive) | 78 | 87.3 | -1.03% (inactive) | 6% (inactive) | -9.77% (inactive) | 1.5% (inactive) | -3.64% (inactive) | 74.5% (inactive) | 81.8% (inactive) | 1% (inactive) | -1.95% (inactive)
C=CCOc1ccc(/C(CC)=N/O)c(OC)c1 | 93.5 | 104% (inactive) | 93.5% (inactive) | 70.4% (inactive) | 101% (inactive) | 10.5% (inactive) | 90.9 | 101 | -1.82% (inactive) | 0.5% (inactive) | -19.1% (inactive) | -11.4% (inactive) | -0.09% (inactive) | 96.7% (inactive) | 105% (inactive) | 0.56% (inactive) | -0.68% (inactive)
Cn1c(C(=O)NCCCN2CCN(c3ccc(F)cc3)CC2)cc2c(=O)n(C)c3ccccc3c21 | 81 | 90% (inactive) | 81% (inactive) | 65.7% (inactive) | 84.1% (inactive) | 4.36% (inactive) | 79.8 | 84.1 | -3.07% (inactive) | 0% (inactive) | -6.23% (inactive) | 7.21% (inactive) | -5.3% (inactive) | 67.8% (inactive) | 70.1% (inactive) | -0.495% (inactive) | 1.71% (inactive)
Cn1cc(Cl)c(C(=O)NC2CCCC2)n1 | 83.5 | 118% (inactive) | 83.5% (inactive) | 108% (inactive) | 105% (inactive) | 14.1% (inactive) | 91.3 | 105 | -5.07% (inactive) | 5.5% (inactive) | -12.3% (inactive) | -8.69% (inactive) | -0.89% (inactive) | 104% (inactive) | 103% (inactive) | 1.5% (inactive) | 2.86% (inactive)

— PubChem BioAssay
